Bioassay records: PubChem, several laboratories
PABP polyA inh – PABP-poly(A) binding inhibition; 290,000 compounds, 1% hits; PABP-poly(A) RNA binding, fluorescence polarization; inhibition, % at 35 µM;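 also: calls also rest on retests at 20 µM and on dose response follow-up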
eIF4H FP inh – inhibitors of RNA binding by human eIF4H. Q15056. eIF4H fluorescence polarization binding assay. inhibition, % at 35 µM. 290,000 compounds, 0.94% hits. AID 2012;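 also: calls also rest on retests at 20 µM and on dose response follow-up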
eIF4E 4G PPI – eIF4E/eIF4G interaction inhibition in translation initiation | 220,000 compounds, 0.37% hits | inhibition, % at 21.7 µM | TR-FRET eIF4E-eIF4GI(517-606) binding, 2 h | P63073+Q04637;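 active = inhibition above about 30%, limit read from the data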;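 also: 0% = full FRET control wells and 100% = background wells lacking eIF4GI fragment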
Target sequence (P63073 whole entry, looked up, the tested form may be a part): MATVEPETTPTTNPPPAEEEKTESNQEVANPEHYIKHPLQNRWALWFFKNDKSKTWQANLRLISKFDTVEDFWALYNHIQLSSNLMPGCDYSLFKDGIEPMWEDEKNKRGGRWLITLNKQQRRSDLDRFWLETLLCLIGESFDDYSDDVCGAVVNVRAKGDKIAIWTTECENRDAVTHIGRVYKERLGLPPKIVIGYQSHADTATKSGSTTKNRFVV
Target sequence (Q04637 whole entry, looked up, the tested form may be a part): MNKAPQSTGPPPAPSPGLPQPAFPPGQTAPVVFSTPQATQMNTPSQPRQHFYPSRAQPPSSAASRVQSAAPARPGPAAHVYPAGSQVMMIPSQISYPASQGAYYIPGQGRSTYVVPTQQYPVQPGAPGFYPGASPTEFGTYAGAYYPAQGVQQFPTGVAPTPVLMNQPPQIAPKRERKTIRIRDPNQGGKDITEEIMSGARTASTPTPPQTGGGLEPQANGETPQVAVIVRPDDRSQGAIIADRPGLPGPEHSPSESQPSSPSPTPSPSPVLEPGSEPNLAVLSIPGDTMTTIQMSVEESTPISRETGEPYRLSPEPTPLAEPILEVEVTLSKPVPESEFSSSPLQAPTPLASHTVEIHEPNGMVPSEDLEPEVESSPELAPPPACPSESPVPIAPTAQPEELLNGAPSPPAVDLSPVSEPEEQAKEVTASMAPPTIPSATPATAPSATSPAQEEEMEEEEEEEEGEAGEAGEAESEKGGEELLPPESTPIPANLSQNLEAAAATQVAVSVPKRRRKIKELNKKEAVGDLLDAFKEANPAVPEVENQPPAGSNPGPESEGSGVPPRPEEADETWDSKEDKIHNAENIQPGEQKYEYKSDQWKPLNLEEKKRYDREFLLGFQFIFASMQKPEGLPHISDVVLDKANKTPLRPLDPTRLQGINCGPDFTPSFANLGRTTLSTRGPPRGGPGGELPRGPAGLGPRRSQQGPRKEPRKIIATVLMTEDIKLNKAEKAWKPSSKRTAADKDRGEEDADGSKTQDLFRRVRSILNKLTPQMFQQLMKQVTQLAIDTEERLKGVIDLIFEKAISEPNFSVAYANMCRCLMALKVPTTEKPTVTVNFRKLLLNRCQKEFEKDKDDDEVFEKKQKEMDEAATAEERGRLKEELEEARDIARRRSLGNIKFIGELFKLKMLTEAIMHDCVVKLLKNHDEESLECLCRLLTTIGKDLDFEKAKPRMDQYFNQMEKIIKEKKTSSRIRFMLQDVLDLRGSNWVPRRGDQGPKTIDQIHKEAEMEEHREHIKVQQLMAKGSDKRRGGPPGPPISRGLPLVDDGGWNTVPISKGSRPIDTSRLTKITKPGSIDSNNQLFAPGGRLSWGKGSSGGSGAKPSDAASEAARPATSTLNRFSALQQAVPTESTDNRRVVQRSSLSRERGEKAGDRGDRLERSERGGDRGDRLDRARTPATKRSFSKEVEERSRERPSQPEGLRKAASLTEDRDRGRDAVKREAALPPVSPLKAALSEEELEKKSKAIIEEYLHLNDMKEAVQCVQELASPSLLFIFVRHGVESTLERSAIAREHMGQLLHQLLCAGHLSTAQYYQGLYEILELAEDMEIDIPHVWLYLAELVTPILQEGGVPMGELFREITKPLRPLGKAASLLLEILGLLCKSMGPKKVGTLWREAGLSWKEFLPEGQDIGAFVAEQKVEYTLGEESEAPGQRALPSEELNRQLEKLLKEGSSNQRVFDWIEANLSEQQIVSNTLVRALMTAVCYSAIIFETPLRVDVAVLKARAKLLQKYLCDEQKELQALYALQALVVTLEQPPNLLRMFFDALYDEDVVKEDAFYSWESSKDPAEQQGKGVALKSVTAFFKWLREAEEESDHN
PERK inh – blocks human PERK kinase; CHO PERK-DD fusion, SEAP luminescence translation reporter; inhibition, % at 5.6 µM; 220,000 compounds, 0.17% hits;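 active = inhibition above the mean inhibition of all tested compounds plus 3 SD, set separately per screening campaign, cut at about 2.9% in these data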;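 also: PERK kinase domain activated by AP20187 dimerizer at 100 nM; 0% = DMSO with dimerizer and 100% = rapamycin at 8.4 µM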
MLLE-PAM2 inh – inhibitors of microRNA-mediated deadenylation, human PABP1 MLLE binding; P11940; 360,000 compounds, 0.36% hits; inhibition, % at 20 µM; GST-MLLE / FITC-PAM2 fluorescence polarization; AID 588489; in the data active = inhibition above about 35%, passing the limit was not always enough;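 also: plate controls were DMSO wells with GST-MLLE for no effect and wells lacking GST-MLLE protein for full effect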
Starred values were filed as active, the others as inactive; ? = inconclusive; . = no result given; + = active, no number. In the library only some 1.6% were active in any assay of this set; here they are far more common. Unless noted, no rule for the calls is given here.

SMILES | PABP polyA inh | eIF4H FP inh | eIF4E 4G PPI | PERK inh | MLLE-PAM2 inh
Cc1ccc(NC(=O)COC(=O)CSC(=S)N2CCOCC2)cc1 | 55* | + | -3 | 1 | 6
COc1ccc(NC(=O)c2cc(-c3ccco3)nc3ccccc23)cc1S(=O)(=O)N1CCOCC1 | 50* | 71 | 38* | 1 | -23
CC(=O)Nc1ccc(SC[C@H](C)CN2CC[C@H](C(C)(C)C)CCC2=O)cc1 | . | . | . | . | 46*
N#Cc1ccsc1NC(=O)c1cccc([N+](=O)[O-])c1 | 0 | 14 | 6 | 1 | 2
O=C(CCCN1C(=O)/C(=C/c2ccco2)SC1=S)Nc1cccc(C(=O)O)c1 | 96* | 94* | 3 | 1 | -2
Cc1ccc(C2C=C(c3ccccc3)Nc3ncnn32)cc1 (stereo not drawn) | . | . | . | . | 30
COc1cccc(-n2c(O)c(C=NCc3ccccn3)c3ccccc3c2=O)c1 | -9 | -1 | 4 | -3 | -8
CCc1cccc(CC)c1NC(=O)CSc1nnc(CCC(=O)O)c(=O)[nH]1 | -7 | -10 | -4 | 1 | 39*
O=C(O)COc1ccccc1/C=N/NC(=O)c1cccc(S(=O)(=O)N2CCOCC2)c1 | 79 | 2.2* | 4 | 1 | 3
CCCc1nnc(NC(=O)c2c(O)c3cccc4c3n(c2=O)CCC4)s1 | + | 96* | . | . | .
NC1=NC(=Nc2cccc(S(N)(=O)=O)c2)c2ccccc21 | 2 | -11 | 0 | 4.0* | -6
CC1CCCC(NC(=O)NC(=O)COC(=O)C2=NN(c3ccccc3)C(=O)CC2)C1C (stereo not drawn) | . | . | . | . | -3
CNC(=O)C1CC(=O)N(CCc2ccccc2)C(=Nc2ccc(OC)cc2)S1 (stereo not drawn) | ? | 7 | 1 | 0 | -25
COc1ccc(-c2c(C)nc(N)nc2-c2ccc(OC)cc2O)cc1 | 55* | 66* | . | . | 31
O=C(N/N=C/c1ccc(-c2ccc(S(=O)(=O)Nc3ncccn3)cc2)o1)c1cc2ccccc2cc1O | 52* | 83* | -13 | 1 | -6
COc1ccc(NC(=O)C(=O)N/N=C/c2cccnc2)cc1 | -7 | -6 | 85* | 1 | 0
CCC1=NN2C(=N)/C(=C/c3c(C)nn(-c4ccccc4)c3Cl)C(=O)N=C2S1 | 11* | 74* | 23 | 0 | 3
CCOC(=O)C1=C(C)NC(C)=C(C(=O)OCC)C1C(=O)OCC(=O)N(C)Cc1ccccc1 | . | . | . | . | -4
Cc1nc(NC(=O)CSc2nnc(-c3ccncc3)n2C)sc1C | -8 | -1 | . | . | 9
O=C(O)C/C(=C\c1cc(Cl)c2c(c1)OCO2)c1nc2ccccc2s1 | 32 | 94* | . | . | -22
COC(=O)c1ccc2nc(-c3ccc(C)cc3)c(CC3CCCCC3)n2c1 | . | . | . | . | -12
O=C(CCCN1C(=O)/C(=C\c2ccco2)SC1=S)Nc1ccc(O)cc1C(=O)O | . | . | . | . | 24
Cc1[nH]nc(SCC(=O)NCc2ccccc2)c1[N+](=O)[O-] | -2 | -1 | 12 | 1 | 2
Cc1ccc(NC(=O)Cc2nc(-c3c[nH]c(C(=O)N4CCCC4)c3)cs2)c(C)c1 | . | . | . | . | -4
CCOc1cc(Br)cc(C(c2c(C(=O)O)[nH]c3ccccc23)c2c(C(=O)O)[nH]c3ccccc23)c1O | 39 | 32 | . | . | 6
SMILES | PABP polyA inh | eIF4H FP inh | eIF4E 4G PPI | PERK inh | MLLE-PAM2 inh
CCc1ccc(N2CC(C(=O)OCC(=O)Nc3ccc(C#N)cc3)CC2=O)cc1 (stereo not drawn) | . | . | . | . | -15
CC1=C(C(=O)Nc2cc(-c3cccc(F)c3)[nH]n2)C2(CCCCC2)OC1=O | + | 55* | 3 | 0 | 6
COCCNC(=O)C1CC(c2ccc(F)cc2)=NO1 (stereo not drawn) | -2 | 1 | -9 | 0 | -5
O=[N+]([O-])c1ccc(C=NNC(=S)NN=Cc2ccc([N+](=O)[O-])cc2)cc1 | . | . | . | . | -17
c1ccc(CCNc2nc3ccccc3n3nnnc23)cc1 | 8 | 9 | 0 | 0 | 5
CC(=O)Nc1ccc(NC(=O)C(C)Sc2nnc(C3CC3)n2-c2ccccc2)cc1 (stereo not drawn) | . | . | . | . | -9
CCCCCCn1ccc(=N)cc1 | 7 | -6 | 14 | 1 | 7
O=C(c1ccc(CNS(=O)(=O)c2ccc(Br)cc2)cc1)N1CCCCCC1 | 6 | 3 | . | . | -4
O=C(C1CCN(C2CCN(C/C=C/c3ccccc3)CC2)CC1)N1CCOCC1 | 3.0* | 56* | 0 | 1 | -8
O=C1NN(c2ccc(F)cc2)C(=O)/C1=C\C=C\c1ccco1 | + | 88* | 3 | 1 | 0
COc1ccc(C(=O)CSc2nnc(-c3ccco3)n2C)cc1 | 7 | -1 | 5 | 0 | -3
Cc1ccccc1-c1nc(S(=O)(=O)c2ccccc2)c(N2CCCC2)o1 | . | . | . | . | 42*
C[C@H](CO)N1C[C@H](C)[C@@H](CN(C)S(=O)(=O)c2ccccc2)Oc2ccc(NC(=O)NC3CCCCC3)cc2C1=O | . | . | . | . | 6
COC(=O)c1ccc(CC2(C)C(=O)Nc3ccc(-c4cccc(C(F)(F)F)c4)cc32)o1 (stereo not drawn) | . | . | . | . | -1
C=C(C)C(=O)Nc1cccc(C2=NOC3(C2)C[C@@H](C(N)=O)N(C(=O)c2ccc(OC)cc2)C3)c1 (stereo partly drawn) | 54* | 106* | 7 | . | -3
COc1cccc(/C=C2\SC(=S)N(c3cccnc3)C2=O)c1OC | 24 | 0 | 7 | 0 | 55*
O=C(c1ccco1)N(CCC(c1ccccc1)c1ccco1)Cc1ccco1 (stereo not drawn) | 23 | 68* | 13 | 0 | -10
CN(CC(=O)Nc1ccc(Cl)c(C(F)(F)F)c1)C(=O)c1ccc2c(c1)NC(=O)CS2 | . | . | . | . | -12
Cc1cccc(C)c1NC(=O)CN(C)C(=O)c1cccc(S(=O)(=O)N2CCN(c3ccccc3)CC2)c1 | 42* | 71 | . | . | 2
O=C1CC(c2ccccc2)Oc2cc(O)cc(O)c21 (stereo not drawn) | 6 | -2 | 96* | . | -2
COC(=O)Cn1c2ccc(C)cc2c2nc3ccccc3nc21 | 1 | -4 | . | . | 6
CCOC(=O)c1c(S(=O)(=O)N2CCCCCC2)c(C)n(C)c1C | 2 | -8 | . | . | -2
CCCc1nc2c(C)cc(Br)cn2c1Cc1ccccc1 | . | . | . | . | 7
C[C@@H]1CN([C@H](C)CO)C(=O)CCCn2nncc2CO[C@@H]1CN(C)S(=O)(=O)c1cccc(F)c1 | . | . | . | . | 12
Nc1ccc2c(O)cc(S(=O)(=O)O)cc2c1 | . | . | . | . | 49*
SMILES | PABP polyA inh | eIF4H FP inh | eIF4E 4G PPI | PERK inh | MLLE-PAM2 inh
O=C(CSCC(=O)Nc1ccc2ccccc2c1)NCc1ccccc1 | -2 | -2 | 37* | 1 | 11
Cc1ccc(-c2nn(-c3ccccc3)cc2C(=O)O)o1 | + | 102* | 1 | 1 | .
N=C1/C(=C\c2ccc(-c3cccc(Cl)c3)o2)C(=O)N=C2SC=C(c3ccccc3)N12 | 19 | 4 | 1 | 1 | -64
N#Cc1ccc(OCC(=O)OCC(=O)c2ccc[nH]2)cc1 | . | . | . | . | 5
COc1ccc2cc(C3=CC(=O)CCC3)ccc2c1 | . | . | . | . | -6
CCOC(=O)c1c(C)[nH]c(C)c1C(=O)CSc1nnc(-c2cc(OC)c(OC)c(OC)c2)o1 | 0 | 0 | 3 | 3.2* | -22
